According to the supplement of paper PMC11732987, “Enantioselective OTUD7B fragment discovery through chemoproteomics screening and high-throughput optimisation” (Communications Chemistry, 2025):

How the values were obtained:
Experiment in all cases: log2 ratio of Biotin-Ahx-Ub-VS probe labelling (fragment/DMSO); higher = less target engagement (more negative = stronger competition), active = hit call of the paper (q ≤ 0.05, log2 ratio ≤ -1)
Conditions in all cases: compound concentration: 200 uM; treatment time: 3 h
USP42 = molecular target: T1, USP42 (UniProt Q9H9J4)
T1 sequence (whole entry): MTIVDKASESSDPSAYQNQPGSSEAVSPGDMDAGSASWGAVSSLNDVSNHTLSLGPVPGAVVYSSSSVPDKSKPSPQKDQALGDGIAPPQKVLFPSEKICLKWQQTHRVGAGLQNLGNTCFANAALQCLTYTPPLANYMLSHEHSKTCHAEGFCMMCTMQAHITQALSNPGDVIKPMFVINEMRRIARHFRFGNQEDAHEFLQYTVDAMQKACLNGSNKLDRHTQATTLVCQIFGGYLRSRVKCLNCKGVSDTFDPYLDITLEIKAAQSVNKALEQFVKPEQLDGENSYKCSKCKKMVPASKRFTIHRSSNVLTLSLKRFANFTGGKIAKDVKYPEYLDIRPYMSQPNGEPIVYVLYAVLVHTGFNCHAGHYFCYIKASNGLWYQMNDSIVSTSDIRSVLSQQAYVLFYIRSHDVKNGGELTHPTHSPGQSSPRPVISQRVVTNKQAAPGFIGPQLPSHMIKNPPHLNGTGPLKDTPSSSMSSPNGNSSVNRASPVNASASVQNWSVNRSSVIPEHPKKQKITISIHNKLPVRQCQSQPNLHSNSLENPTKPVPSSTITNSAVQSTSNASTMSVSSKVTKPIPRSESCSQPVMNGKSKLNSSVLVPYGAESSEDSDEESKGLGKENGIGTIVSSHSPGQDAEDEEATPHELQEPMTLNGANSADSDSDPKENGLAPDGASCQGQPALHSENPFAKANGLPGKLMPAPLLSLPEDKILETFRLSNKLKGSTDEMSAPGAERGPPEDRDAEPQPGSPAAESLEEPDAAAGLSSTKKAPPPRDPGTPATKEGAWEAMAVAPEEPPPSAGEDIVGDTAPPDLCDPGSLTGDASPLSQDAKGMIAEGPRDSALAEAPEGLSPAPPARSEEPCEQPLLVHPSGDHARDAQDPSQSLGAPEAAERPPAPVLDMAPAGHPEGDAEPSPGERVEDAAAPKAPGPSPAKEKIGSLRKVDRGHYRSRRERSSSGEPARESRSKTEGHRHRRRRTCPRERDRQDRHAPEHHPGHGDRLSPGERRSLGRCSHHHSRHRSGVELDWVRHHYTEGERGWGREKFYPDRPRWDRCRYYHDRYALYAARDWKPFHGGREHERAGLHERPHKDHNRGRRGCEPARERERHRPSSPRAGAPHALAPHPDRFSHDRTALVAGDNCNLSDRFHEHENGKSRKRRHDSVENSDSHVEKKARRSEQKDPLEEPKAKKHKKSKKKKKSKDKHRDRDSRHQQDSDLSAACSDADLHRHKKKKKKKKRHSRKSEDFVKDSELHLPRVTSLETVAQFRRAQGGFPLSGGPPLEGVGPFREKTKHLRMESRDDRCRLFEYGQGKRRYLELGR
In short: (§1)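 Labelled DUBs were enriched with NeutrAvidin, digested with LysC and trypsin, and run by diaPASEF LC-MS/MS. The labelling used Biotin-Ahx-Ub-VS at 0.5 µM final for 1 h on HEK293T lysate (495 µg per sample) previously treated in triplicate with fragment at 200 µM or vehicle for 3 h. Values are average log2 fragment/vehicle ratios by unpaired t-test on global-median-normalised Spectronaut quantities of proteins with ≥2 unique peptides.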

USP46 = USP46 (UniProt P62068)
Sequence of USP46 (P62068 whole entry): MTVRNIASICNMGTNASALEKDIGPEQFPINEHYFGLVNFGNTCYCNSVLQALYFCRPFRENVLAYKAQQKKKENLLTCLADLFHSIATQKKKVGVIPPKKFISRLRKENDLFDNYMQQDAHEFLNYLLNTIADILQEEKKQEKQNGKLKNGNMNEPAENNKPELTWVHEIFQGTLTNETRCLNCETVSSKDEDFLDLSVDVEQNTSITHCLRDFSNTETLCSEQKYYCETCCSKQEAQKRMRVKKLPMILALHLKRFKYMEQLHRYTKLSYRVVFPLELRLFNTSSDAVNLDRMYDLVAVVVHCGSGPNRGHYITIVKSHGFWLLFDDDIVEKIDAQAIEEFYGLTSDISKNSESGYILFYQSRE
In short: as §1

USP47 = molecular target: T2, USP47 (UniProt Q96K76)
T2 sequence (whole entry): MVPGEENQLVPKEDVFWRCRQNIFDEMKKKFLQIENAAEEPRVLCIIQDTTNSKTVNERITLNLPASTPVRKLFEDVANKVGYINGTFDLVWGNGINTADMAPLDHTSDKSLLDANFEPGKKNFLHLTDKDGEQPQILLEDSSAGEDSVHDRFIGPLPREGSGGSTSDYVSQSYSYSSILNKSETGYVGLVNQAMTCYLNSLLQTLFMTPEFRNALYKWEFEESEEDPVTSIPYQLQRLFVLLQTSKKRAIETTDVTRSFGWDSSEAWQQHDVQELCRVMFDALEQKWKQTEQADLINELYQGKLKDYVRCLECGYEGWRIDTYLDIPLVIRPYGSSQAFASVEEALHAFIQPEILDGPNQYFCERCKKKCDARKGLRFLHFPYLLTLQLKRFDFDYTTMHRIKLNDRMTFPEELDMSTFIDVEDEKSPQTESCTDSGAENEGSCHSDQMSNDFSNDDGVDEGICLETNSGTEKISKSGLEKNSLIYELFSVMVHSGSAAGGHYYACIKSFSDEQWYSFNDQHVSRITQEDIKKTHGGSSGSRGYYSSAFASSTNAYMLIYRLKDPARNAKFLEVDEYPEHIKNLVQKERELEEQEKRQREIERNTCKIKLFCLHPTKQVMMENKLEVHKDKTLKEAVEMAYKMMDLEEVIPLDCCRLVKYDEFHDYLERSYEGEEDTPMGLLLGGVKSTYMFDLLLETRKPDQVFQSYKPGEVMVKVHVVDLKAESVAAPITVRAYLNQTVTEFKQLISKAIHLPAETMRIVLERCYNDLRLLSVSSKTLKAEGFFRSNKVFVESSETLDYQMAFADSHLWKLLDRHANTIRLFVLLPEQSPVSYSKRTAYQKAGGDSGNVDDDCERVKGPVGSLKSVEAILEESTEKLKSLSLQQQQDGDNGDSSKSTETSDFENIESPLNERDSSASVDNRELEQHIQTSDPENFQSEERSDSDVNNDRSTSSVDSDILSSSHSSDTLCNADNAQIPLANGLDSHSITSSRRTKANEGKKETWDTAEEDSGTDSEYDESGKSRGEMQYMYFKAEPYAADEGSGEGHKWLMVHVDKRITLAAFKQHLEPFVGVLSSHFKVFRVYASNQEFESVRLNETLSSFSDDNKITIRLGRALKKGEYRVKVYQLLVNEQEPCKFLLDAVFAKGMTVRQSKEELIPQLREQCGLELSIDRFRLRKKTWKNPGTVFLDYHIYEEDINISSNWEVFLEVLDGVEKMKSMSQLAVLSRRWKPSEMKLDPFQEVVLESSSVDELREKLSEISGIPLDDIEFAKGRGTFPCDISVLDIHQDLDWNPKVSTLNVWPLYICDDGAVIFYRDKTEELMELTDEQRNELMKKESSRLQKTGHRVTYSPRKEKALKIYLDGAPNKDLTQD
In short: as §1

USP48 = molecular target: T3, USP48 (UniProt Q86UV5)
T3 sequence (whole entry): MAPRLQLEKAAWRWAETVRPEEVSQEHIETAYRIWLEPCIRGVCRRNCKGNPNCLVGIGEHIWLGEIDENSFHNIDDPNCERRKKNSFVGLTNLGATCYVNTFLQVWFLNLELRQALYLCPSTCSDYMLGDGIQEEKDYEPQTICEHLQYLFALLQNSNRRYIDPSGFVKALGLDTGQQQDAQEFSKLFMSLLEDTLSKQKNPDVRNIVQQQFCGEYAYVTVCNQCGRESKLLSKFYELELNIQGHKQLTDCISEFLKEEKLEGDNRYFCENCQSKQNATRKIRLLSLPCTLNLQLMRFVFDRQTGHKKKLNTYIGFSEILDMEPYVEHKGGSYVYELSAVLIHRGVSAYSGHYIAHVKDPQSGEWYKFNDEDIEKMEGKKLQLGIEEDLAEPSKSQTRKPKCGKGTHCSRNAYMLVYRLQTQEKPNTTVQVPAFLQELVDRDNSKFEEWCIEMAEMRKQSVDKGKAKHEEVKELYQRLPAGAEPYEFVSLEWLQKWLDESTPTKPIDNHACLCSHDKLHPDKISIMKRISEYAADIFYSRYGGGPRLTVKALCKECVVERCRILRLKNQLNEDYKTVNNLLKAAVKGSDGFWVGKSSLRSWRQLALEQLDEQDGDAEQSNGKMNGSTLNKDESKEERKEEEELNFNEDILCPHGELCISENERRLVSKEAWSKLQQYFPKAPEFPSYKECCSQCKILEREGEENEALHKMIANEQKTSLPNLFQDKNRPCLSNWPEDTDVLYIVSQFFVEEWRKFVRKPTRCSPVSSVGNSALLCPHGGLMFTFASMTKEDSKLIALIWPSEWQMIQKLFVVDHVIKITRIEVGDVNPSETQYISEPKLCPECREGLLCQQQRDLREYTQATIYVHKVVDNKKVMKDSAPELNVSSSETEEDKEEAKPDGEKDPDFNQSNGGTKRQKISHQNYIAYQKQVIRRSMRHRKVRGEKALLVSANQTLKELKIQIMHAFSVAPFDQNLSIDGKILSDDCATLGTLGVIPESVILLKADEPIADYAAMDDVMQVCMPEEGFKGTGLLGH
In short: as §1

USP5 = molecular target: T4, USP5 (UniProt P45974)
T4 sequence (whole entry): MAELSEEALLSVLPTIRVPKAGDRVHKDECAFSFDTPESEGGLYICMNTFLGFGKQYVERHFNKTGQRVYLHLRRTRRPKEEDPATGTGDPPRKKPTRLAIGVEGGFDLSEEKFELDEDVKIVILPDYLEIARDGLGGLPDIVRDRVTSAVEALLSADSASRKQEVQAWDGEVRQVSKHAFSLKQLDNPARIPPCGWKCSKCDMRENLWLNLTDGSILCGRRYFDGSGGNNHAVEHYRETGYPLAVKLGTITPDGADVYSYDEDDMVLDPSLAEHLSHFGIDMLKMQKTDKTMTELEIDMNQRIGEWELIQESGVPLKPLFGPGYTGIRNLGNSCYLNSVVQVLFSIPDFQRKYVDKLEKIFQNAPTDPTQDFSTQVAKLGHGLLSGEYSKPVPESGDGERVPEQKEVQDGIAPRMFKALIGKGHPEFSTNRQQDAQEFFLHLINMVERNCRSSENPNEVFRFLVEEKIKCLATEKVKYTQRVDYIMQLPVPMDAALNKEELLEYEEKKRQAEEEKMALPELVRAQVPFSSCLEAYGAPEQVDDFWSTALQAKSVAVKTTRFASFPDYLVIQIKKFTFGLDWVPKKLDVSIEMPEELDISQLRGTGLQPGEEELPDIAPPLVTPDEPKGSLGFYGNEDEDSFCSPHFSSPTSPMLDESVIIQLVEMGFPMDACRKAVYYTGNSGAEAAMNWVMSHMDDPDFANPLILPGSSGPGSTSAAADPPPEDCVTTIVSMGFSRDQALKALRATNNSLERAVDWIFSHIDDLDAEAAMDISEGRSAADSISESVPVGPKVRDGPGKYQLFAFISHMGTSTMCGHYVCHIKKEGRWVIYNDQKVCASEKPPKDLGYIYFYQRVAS
In short: as §1

USP54 = USP54 (UniProt Q70EL1)
Sequence of USP54 (Q70EL1 whole entry): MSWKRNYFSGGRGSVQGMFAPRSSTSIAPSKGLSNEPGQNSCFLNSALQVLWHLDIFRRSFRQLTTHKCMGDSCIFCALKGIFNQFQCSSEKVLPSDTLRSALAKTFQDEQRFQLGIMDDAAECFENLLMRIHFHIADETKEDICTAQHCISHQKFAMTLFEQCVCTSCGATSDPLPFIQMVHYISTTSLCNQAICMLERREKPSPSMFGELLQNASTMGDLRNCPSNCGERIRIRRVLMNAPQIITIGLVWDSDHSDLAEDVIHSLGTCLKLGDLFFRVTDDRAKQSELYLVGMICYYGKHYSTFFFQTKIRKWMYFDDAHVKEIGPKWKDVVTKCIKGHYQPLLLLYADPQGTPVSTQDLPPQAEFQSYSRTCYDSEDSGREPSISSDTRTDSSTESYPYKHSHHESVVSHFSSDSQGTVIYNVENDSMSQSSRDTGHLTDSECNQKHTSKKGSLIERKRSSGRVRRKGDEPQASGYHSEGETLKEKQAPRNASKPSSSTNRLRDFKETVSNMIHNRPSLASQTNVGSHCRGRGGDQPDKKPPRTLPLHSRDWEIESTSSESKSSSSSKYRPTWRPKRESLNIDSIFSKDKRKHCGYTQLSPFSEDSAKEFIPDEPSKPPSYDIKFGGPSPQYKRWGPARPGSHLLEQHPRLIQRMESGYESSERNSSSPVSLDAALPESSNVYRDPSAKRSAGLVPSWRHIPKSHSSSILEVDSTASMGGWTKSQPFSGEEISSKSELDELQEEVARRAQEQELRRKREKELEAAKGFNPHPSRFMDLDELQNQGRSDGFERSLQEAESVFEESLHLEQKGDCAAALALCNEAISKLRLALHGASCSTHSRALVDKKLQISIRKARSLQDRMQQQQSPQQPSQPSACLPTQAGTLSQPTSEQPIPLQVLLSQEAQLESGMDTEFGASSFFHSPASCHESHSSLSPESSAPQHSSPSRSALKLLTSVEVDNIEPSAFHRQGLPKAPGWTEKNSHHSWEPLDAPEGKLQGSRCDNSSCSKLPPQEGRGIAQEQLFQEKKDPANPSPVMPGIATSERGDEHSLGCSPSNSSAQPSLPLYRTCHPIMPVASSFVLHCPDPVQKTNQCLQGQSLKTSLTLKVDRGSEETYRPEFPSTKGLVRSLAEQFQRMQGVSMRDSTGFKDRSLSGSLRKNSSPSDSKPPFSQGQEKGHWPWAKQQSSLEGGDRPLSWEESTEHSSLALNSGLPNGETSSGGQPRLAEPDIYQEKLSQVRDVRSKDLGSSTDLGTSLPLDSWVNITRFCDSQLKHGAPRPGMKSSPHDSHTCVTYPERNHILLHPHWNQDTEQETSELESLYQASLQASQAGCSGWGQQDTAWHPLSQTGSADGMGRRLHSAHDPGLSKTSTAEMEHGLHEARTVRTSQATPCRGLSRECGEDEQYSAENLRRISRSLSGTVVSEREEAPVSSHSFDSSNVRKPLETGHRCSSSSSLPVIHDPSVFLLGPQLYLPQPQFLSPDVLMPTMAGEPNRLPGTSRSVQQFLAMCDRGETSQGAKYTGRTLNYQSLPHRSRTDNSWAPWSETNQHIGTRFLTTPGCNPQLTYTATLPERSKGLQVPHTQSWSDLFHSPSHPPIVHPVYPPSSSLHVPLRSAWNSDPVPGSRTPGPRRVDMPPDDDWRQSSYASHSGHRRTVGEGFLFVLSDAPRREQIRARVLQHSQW
In short: as §1

USP7 = USP7 (UniProt Q93009)
Sequence of USP7 (Q93009 whole entry, looked up): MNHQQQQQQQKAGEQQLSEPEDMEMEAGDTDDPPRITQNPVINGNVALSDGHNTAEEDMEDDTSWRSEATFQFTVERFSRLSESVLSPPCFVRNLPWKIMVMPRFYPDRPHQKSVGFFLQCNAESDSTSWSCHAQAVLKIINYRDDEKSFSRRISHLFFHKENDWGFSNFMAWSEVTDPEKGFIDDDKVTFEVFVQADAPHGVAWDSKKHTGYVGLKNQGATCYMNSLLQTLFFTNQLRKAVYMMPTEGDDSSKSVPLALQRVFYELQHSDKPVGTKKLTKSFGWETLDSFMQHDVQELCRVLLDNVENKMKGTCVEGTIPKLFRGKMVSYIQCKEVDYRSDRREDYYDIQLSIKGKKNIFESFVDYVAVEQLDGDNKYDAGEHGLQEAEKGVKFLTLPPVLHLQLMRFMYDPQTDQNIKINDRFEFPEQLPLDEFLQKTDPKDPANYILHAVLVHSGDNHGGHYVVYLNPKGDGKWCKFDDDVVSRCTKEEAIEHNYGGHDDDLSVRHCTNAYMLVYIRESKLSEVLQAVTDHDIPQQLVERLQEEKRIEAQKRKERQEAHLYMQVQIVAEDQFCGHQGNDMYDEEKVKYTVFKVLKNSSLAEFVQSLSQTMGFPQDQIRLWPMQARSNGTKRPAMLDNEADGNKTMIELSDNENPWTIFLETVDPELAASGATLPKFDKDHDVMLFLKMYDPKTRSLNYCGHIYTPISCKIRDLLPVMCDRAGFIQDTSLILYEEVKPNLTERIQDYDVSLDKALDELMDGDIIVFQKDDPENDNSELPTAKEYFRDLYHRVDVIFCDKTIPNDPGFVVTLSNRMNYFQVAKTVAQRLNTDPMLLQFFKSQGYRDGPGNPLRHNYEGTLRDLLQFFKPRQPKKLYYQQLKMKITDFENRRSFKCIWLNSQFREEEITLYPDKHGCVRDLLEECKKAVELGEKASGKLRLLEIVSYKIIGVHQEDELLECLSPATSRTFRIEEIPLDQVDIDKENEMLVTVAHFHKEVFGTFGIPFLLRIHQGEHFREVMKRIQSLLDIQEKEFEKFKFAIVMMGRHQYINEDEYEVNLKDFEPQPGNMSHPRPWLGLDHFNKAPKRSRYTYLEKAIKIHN
In short: as §1

USP8 = molecular target: T5, USP8 (UniProt P40818)
T5 sequence (whole entry): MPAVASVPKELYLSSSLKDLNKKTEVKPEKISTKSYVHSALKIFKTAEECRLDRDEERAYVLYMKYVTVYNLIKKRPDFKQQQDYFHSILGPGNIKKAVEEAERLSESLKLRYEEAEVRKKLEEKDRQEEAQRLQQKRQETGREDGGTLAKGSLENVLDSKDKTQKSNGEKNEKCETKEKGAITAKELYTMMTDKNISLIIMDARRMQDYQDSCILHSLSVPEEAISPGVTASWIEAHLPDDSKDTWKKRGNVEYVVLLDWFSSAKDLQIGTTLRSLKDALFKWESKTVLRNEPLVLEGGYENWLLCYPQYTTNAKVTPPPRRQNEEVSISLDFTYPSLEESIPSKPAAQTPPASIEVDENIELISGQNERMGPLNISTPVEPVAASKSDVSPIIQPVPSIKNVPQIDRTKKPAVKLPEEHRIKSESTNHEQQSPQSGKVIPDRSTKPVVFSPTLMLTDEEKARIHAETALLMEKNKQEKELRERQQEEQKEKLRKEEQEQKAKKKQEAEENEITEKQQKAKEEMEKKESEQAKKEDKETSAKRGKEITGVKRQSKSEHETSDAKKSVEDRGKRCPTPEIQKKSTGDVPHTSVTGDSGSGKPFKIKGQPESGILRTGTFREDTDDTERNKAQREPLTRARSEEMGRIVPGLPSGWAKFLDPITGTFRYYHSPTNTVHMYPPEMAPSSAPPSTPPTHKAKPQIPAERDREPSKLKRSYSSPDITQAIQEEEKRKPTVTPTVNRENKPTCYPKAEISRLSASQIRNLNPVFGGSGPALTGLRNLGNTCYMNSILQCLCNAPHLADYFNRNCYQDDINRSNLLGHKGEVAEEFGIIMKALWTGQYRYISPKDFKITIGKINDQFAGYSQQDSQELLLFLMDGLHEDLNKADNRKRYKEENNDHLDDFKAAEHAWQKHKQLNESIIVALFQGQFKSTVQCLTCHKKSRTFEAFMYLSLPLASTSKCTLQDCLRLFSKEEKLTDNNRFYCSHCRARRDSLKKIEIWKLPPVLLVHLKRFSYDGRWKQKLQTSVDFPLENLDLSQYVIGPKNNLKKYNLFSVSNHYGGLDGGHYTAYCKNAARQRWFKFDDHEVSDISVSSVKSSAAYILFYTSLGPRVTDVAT
In short: as §1

USP9X = USP9X (UniProt Q93008)
In short: as §1

UniProt O00487 = molecular target: UniProt O00487
Sequence of UniProt O00487 (O00487 whole entry): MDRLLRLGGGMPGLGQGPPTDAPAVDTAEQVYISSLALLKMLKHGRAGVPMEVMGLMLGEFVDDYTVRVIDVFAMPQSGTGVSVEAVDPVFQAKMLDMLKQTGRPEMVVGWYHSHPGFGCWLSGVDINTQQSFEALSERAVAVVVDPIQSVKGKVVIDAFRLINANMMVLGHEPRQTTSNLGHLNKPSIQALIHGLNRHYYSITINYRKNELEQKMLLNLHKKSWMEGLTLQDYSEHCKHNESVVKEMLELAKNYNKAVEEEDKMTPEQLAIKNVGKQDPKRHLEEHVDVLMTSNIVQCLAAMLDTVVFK
In short: as §1

Measured: log2 ratio of Biotin-Ahx-Ub-VS probe labelling

O=C(CCl)NCCC1COCCO1 (stereo not given)
inactive: USP42 0.357 | USP46 -0.000444 | USP47 -0.101 | USP48 -0.171 | USP5 -0.0923 | USP54 0.157 | USP7 -0.157 | USP8 -0.26 | USP9X -0.131 | UniProt O00487 -0.1

O=C(CCl)N1CCN(C(=O)Nc2ccccc2)CC1
inactive: USP42 0.532 | USP46 -0.0442 | USP47 -0.216 | USP48 -0.158 | USP5 0.398 | USP54 0.404 | USP7 -0.132 | USP8 0.0931 | USP9X 0.0323 | UniProt O00487 -0.0538

CCN(C(=O)CCl)C1CCS(=O)(=O)C1 (stereo not given)
inactive: USP42 0.372 | USP46 -0.128 | USP47 0.027 | USP48 -0.155 | USP5 0.158 | USP54 -0.012 | USP7 -0.288 | USP8 0.0171 | USP9X -0.112 | UniProt O00487 0.0162
